How the values were obtained:
[1] = target: Sphingosine kinase 1 (Homo sapiens) (UniProt Q9NYA1); conditions: at 1 µM;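 further: mean SPHK1 inhibition value reported from the GSK PKIS kinase panel screen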
[2] = target: T1, Sphingosine kinase 2 (Homo sapiens) (UniProt Q9NRA0); conditions: at 0.1 µM
T1 sequence (whole entry): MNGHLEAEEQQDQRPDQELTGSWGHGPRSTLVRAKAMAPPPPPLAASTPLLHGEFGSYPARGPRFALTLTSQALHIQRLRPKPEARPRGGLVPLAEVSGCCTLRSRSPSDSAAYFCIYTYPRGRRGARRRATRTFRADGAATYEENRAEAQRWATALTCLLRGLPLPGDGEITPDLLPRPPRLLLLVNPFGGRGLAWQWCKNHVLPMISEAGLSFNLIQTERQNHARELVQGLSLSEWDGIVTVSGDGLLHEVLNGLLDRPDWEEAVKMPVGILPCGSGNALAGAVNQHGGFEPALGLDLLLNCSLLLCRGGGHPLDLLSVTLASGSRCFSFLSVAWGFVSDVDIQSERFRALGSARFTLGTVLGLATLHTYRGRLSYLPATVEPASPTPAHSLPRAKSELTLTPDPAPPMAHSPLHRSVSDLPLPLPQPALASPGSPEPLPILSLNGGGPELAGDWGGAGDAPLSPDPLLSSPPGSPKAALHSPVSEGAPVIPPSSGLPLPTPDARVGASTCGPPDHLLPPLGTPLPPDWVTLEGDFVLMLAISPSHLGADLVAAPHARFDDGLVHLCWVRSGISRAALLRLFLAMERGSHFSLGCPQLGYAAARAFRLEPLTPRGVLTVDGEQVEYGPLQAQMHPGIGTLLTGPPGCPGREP

[3] = target: T1, Sphingosine kinase 2 (Homo sapiens); conditions: at 1 µM
[4] = target: Casein kinase II subunit alpha (Homo sapiens) (UniProt P68400); conditions: at 0.1 µM
Sequence of Casein kinase II subunit alpha (Homo sapiens) (P68400 whole entry, looked up): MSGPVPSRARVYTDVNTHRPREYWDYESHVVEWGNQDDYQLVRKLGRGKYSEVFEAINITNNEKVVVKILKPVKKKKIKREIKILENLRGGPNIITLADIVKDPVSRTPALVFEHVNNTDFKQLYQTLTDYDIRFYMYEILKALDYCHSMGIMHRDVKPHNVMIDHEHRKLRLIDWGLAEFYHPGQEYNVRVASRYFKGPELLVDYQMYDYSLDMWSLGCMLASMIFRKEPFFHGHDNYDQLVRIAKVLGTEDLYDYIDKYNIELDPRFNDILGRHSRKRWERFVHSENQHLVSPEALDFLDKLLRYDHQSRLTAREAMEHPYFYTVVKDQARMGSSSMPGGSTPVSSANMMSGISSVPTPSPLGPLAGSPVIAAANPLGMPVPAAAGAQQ

[5] = target: Casein kinase II subunit alpha (Homo sapiens) (UniProt P68400); conditions: at 1 µM
[6] = target: T2, Inhibitor of nuclear factor kappa-B kinase subunit alpha (Homo sapiens) (UniProt O15111); conditions: at 0.1 µM
T2 sequence (whole entry): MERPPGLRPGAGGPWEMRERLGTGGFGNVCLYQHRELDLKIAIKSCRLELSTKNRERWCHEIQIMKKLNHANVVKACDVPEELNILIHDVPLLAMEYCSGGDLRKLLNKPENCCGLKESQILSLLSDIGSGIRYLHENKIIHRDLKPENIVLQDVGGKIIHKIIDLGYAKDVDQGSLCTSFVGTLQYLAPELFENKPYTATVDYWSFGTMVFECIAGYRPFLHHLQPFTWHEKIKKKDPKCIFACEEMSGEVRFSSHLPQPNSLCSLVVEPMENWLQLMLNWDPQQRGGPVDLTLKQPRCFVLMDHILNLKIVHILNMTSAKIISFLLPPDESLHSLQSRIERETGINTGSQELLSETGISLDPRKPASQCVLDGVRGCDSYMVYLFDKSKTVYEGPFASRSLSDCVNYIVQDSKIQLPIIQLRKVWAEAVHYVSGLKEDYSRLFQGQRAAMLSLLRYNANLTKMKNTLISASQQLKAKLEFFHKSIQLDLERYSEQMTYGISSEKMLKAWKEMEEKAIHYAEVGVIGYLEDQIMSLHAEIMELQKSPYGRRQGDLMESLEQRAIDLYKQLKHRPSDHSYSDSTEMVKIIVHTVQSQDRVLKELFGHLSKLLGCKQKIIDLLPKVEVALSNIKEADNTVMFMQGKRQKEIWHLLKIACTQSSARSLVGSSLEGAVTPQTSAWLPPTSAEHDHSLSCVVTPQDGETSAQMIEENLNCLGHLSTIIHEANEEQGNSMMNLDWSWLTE

[7] = target: T2, Inhibitor of nuclear factor kappa-B kinase subunit alpha (Homo sapiens); conditions: at 1 µM
[8] = target: T3, Inhibitor of nuclear factor kappa-B kinase subunit beta (Homo sapiens) (UniProt O14920); conditions: at 0.1 µM
T3 sequence (whole entry): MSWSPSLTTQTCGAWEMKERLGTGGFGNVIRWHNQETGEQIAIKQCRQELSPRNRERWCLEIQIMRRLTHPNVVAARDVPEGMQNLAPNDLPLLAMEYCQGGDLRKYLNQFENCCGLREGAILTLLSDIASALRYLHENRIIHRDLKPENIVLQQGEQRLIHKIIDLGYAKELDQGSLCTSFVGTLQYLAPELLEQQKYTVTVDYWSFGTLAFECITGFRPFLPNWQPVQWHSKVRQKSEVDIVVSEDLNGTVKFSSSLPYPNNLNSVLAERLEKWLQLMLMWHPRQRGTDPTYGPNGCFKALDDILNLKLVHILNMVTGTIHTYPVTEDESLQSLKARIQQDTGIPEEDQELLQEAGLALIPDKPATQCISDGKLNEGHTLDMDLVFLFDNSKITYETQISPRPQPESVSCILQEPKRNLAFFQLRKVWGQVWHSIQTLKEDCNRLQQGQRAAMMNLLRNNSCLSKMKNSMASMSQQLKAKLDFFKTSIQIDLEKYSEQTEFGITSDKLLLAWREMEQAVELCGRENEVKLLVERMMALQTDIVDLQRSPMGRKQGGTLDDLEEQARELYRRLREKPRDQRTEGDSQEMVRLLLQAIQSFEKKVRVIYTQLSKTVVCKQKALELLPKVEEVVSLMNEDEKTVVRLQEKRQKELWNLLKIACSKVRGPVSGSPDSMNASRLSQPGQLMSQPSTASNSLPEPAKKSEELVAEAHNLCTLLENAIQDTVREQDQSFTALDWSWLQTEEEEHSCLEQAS

[9] = target: T3, Inhibitor of nuclear factor kappa-B kinase subunit beta (Homo sapiens); conditions: at 1 µM
[10] = target: T4, Inhibitor of nuclear factor kappa-B kinase subunit epsilon (Homo sapiens) (UniProt Q14164); conditions: at 0.1 µM
T4 sequence (whole entry): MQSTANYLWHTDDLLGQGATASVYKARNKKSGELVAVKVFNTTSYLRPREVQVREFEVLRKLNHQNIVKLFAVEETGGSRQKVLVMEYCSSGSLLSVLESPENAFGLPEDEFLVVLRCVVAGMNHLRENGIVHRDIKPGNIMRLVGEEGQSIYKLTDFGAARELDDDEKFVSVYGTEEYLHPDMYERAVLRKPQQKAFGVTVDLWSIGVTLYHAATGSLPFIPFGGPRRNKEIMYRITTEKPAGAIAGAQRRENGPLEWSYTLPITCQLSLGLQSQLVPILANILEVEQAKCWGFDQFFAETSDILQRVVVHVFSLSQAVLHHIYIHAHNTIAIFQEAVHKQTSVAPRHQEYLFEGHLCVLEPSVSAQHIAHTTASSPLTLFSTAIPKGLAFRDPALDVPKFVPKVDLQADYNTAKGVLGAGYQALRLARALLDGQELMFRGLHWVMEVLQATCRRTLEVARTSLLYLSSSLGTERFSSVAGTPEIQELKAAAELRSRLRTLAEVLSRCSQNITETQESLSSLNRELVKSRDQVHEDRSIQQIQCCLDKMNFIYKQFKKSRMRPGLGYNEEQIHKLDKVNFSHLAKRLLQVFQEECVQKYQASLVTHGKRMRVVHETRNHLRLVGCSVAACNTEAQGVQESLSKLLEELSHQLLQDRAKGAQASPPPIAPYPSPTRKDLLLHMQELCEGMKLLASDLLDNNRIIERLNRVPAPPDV

[11] = target: T4, Inhibitor of nuclear factor kappa-B kinase subunit epsilon (Homo sapiens); conditions: at 1 µM
[12] = target: T5, Serine/threonine-protein kinase Nek1 (Homo sapiens) (UniProt Q96PY6); conditions: at 0.1 µM
T5 sequence (whole entry): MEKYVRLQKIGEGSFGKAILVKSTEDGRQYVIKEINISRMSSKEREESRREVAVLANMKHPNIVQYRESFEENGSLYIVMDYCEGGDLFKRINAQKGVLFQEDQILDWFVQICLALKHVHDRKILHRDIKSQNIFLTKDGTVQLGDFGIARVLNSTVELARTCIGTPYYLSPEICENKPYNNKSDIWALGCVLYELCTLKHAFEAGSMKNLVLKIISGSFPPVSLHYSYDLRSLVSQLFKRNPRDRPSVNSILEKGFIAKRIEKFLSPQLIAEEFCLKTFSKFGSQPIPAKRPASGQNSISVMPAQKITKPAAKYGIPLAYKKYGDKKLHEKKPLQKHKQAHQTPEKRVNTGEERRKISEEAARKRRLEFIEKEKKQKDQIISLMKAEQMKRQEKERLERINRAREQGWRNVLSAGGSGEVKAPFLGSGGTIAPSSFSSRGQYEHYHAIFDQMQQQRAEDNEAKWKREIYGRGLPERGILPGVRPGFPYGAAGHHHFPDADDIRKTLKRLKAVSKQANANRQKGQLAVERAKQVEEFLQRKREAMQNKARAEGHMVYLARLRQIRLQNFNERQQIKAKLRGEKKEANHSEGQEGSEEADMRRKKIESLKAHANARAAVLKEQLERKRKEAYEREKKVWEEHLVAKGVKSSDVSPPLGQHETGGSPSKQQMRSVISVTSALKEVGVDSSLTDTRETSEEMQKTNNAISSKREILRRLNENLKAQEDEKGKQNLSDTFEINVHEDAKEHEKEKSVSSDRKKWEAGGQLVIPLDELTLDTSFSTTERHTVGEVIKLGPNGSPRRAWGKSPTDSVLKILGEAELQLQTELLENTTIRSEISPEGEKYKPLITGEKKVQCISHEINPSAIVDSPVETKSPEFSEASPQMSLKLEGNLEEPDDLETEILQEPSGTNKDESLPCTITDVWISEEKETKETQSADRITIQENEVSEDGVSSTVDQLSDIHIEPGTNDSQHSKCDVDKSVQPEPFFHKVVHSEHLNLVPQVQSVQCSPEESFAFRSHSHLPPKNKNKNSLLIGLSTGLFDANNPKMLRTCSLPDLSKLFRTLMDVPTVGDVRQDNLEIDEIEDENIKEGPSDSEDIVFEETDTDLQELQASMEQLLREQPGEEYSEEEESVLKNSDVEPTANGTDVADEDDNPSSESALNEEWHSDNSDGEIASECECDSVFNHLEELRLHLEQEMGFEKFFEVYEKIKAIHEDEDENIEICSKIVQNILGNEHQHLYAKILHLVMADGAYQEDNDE

[13] = target: T5, Serine/threonine-protein kinase Nek1 (Homo sapiens); conditions: at 1 µM
[14] = target: T6, Serine/threonine-protein kinase Nek2 (Homo sapiens) (UniProt P51955); conditions: at 0.1 µM
T6 sequence (whole entry): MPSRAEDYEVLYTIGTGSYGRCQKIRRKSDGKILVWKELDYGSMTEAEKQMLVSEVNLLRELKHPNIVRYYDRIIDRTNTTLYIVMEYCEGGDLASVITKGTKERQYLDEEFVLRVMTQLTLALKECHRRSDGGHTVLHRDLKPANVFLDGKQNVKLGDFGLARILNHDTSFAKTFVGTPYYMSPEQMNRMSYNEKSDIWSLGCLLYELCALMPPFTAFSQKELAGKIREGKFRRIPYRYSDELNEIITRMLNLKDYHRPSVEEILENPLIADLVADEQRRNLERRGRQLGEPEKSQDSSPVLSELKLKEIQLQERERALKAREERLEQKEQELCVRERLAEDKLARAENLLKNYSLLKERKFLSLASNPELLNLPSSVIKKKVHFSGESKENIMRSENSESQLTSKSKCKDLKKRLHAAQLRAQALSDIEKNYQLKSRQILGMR

[15] = target: T6, Serine/threonine-protein kinase Nek2 (Homo sapiens); conditions: at 1 µM
[16] = target: Serine/threonine-protein kinase Nek6 (Homo sapiens) (UniProt Q9HC98); conditions: at 0.1 µM
Sequence of Serine/threonine-protein kinase Nek6 (Homo sapiens) (Q9HC98 whole entry): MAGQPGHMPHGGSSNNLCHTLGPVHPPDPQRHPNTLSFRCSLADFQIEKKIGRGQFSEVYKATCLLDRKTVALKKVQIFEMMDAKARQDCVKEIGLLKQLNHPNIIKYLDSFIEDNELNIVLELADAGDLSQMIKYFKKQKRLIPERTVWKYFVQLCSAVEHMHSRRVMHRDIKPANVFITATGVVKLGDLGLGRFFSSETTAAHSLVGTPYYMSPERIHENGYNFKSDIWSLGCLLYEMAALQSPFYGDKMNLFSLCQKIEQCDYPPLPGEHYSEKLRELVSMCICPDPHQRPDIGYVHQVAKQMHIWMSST

[17] = target: Serine/threonine-protein kinase Nek6 (Homo sapiens) (UniProt Q9HC98); conditions: at 1 µM
[18] = target: Serine/threonine-protein kinase Nek7 (Homo sapiens) (UniProt Q8TDX7); conditions: at 0.1 µM
Sequence of Serine/threonine-protein kinase Nek7 (Homo sapiens) (Q8TDX7 whole entry, looked up): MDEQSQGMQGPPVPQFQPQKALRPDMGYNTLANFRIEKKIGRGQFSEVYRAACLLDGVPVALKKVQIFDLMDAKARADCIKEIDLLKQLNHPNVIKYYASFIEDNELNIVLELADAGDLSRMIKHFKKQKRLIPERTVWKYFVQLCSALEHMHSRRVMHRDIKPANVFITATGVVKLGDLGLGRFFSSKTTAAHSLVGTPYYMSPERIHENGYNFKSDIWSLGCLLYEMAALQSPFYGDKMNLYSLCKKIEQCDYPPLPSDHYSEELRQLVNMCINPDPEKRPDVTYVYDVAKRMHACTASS

[19] = target: Serine/threonine-protein kinase Nek7 (Homo sapiens) (UniProt Q8TDX7); conditions: at 1 µM
[20] = target: T7, Serine/threonine-protein kinase Nek9 (Homo sapiens) (UniProt Q8TD19); conditions: at 0.1 µM;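 further: reported value is the mean percent inhibition of NEK9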
T7 sequence (whole entry): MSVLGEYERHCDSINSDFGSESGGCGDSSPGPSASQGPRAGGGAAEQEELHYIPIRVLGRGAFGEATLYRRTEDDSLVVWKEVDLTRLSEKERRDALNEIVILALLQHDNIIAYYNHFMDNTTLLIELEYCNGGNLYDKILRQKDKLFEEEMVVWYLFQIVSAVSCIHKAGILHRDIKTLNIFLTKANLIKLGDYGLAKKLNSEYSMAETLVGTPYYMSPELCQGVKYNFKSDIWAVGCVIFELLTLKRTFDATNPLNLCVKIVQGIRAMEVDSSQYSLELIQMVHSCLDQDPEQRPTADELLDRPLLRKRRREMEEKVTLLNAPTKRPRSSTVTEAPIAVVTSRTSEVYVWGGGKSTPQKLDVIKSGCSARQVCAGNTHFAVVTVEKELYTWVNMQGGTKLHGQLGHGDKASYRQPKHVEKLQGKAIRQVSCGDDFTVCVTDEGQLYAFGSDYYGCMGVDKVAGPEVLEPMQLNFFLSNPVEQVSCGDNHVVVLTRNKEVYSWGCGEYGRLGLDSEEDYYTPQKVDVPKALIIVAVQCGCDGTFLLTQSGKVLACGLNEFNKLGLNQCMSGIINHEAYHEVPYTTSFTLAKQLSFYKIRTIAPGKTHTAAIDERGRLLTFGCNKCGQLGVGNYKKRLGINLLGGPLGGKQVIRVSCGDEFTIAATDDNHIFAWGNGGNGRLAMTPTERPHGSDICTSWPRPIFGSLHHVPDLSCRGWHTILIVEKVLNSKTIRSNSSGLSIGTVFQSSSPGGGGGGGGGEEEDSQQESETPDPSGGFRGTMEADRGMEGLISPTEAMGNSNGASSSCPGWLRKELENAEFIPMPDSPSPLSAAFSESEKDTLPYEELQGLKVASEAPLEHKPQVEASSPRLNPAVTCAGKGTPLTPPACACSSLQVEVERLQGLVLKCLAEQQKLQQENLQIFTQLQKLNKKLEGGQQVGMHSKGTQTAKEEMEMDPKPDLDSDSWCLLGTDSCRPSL

Sequence of Sphingosine kinase 1 (Homo sapiens) (Q9NYA1 whole entry): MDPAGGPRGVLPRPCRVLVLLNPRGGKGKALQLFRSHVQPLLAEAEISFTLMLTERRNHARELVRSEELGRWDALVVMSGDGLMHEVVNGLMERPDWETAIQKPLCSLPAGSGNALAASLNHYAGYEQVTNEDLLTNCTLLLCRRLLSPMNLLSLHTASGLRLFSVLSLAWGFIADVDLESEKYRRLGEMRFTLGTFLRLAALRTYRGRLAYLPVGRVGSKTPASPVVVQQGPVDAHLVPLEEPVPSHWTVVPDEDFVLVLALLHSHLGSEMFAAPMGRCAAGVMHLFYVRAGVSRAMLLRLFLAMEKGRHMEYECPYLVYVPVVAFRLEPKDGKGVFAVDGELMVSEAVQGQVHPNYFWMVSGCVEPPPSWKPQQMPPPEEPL

SMILES	inhibition [1]	inhibition [2]	inhibition [3]	inhibition [4]	inhibition [5]	inhibition [6]	inhibition [7]	inhibition [8]	inhibition [9]	inhibition [10]	inhibition [11]	inhibition [12]	inhibition [13]	inhibition [14]	inhibition [15]	inhibition [16]	inhibition [17]	inhibition [18]	inhibition [19]	inhibition [20]
C#Cc1cccc(Nc2ncnc3ccc(OCCCCNCCS(C)(=O)=O)cc23)c1	-0.99%	-0.09%	0.04%	4.02%	9.21%	5.89%	12.2%	6.73%	9.06%	7.86%	9.33%	3.06%	8.52%	5.28%	6.09%	3.67%	3.84%	4.76%	3.44%	8.12%
Cc1nnc(-c2ccc(C)c(-c3ccc(C(=O)NCc4ccc(Cl)cc4)cc3)c2)o1	-3.95%	0.02%	0.44%	2.9%	5.39%	8.21%	5.98%	6.95%	4.95%	5.66%	5.13%	2.48%	4.54%	4.28%	3.25%	3.46%	5.29%	5.57%	3.78%	6.68%

— ChEMBL document CHEMBL1961873, “Compounds: GSK PKIS; Assays: Nanosyn kinase panel” (2012)
